Experimental findings from PubChem BioAssay (NCATS) are described below.

Several values for one entry are separate records, joined by “and”; a condition that tells them apart may be missing. Equal values may be shown once. Results filed as inconclusive are left out. Activity calls are given as the source filed them. Calls follow the shape of the dose curve; as a rule, active = well fitted curve in the direction sought with a large enough effect; inconclusive = small, poorly fitted or top-dose-only effect, or another doubt; inactive = no such curve, though single readings can be large; an effect the other way counts as inactive or inconclusive.

A short description of assay [1]: qHTS of pediatric cancer cell lines to identify multiple opportunities for drug repurposing: Primary screen for BT-12 cells (AID 1347101). Also: nearly all actives have a fitted effect of over 25% in size. Also: potency is read from the fitted curve at half-maximal effect. In short, it runs like this: (§1)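 Cells (500-1,000/well) rested 5 h, then received compounds for 48 h; metabolically active cells were measured by CellTiter-Glo luminescence. Final concentrations spanned up to 46 µM (MIPE, 11-point) or 0.59 nM-46 µM (NPC, 8-point) in primary screens, 11-point in follow-ups.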

Assay [2] can be described thus: qHTS of pediatric cancer cell lines to identify multiple opportunities for drug repurposing: Primary screen for Rh18 cells (AID 1347102). Also: nearly all actives have a fitted effect of over 65% in size. Also: potency is read from the fitted curve at half-maximal effect. A digest of the protocol: as §1
(In general: Quantitative high-throughput screening tests each substance at several concentrations.)

A short description of assay [3]: qHTS of pediatric cancer cell lines to identify multiple opportunities for drug repurposing: Primary screen for OHS-50 cells (AID 1347103). Also: nearly all actives have a fitted effect of over 40% in size. Also: potency is read from the fitted curve at half-maximal effect. A digest of the protocol: as §1
A short description of assay [4]: qHTS of pediatric cancer cell lines to identify multiple opportunities for drug repurposing: Primary screen for RD cells (AID 1347104). Also: nearly all actives have a fitted effect of over 55% in size. Also: potency is read from the fitted curve at half-maximal effect. In short, it runs like this: (§2)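 ATP-based luminescence (CellTiter-Glo) quantifies viability after a 48-hour exposure. Compounds are dosed across 8 or 11 final concentrations; DMSO and 2.3 µM bortezomib serve as controls.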
Assay [5] is described as follows: qHTS of pediatric cancer cell lines to identify multiple opportunities for drug repurposing: Primary screen for MG 63 (6-TG R) cells (AID 1347105). Also: nearly all actives have a fitted effect of over 50% in size. Also: potency is read from the fitted curve at half-maximal effect. In short, it runs like this: as §2
The nature of assay [6]: qHTS of pediatric cancer cell lines to identify multiple opportunities for drug repurposing: Primary screen for control Hh wild type fibroblast cells (AID 1347106).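 Also: series mostly up to about 46 µM; a drop in luminescence marks cytotoxicity and a rise apparent proliferation; nearly all actives have a fitted effect of over 55% in size.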 A digest of the protocol:
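Viability after 48 h compound treatment at 37C, 500-1,000 cells/well, read as ATP luminescence with CellTiter-Glo. Primary screens used 11-point (MIPE, 0.78 nM-46 µM) or 8-point (NPC, 0.59 nM-46 µM) final concentrations; follow-up screens used 11-point dilutions.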

Assay [7] can be described thus: qHTS of pediatric cancer cell lines to identify multiple opportunities for drug repurposing: Primary screen for Rh30 cells (AID 1347107). Also: series mostly up to about 46 µM; nearly all actives have a fitted effect of over 75% in size. In short, it runs like this:
as §1

Assay [8] in a line: qHTS of pediatric cancer cell lines to identify multiple opportunities for drug repurposing: Primary screen for Rh41 cells (AID 1347108). Also: nearly all actives have a fitted effect of over 70% in size. Also: potency is read from the fitted curve at half-maximal effect. A digest of the protocol: as §2
Assay [9] is described as follows: qHTS of pediatric cancer cell lines to identify multiple opportunities for drug repurposing: Primary screen for LAN-5 cells (AID 1347100). Also: potency is read from the fitted curve at half-maximal effect. In short, it runs like this: as §1
Assay [10] in a line: qHTS of pediatric cancer cell lines to identify multiple opportunities for drug repurposing: Confirmatory screen for A673 cells (AID 1347110).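 Also: potency is read from the fitted curve at half-maximal effect; cells exposed to compound for 48 h before the viability read; nearly all actives have a fitted effect of over 65% in size.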 In short, it runs like this: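 qHTS titration format: primary MIPE 0.78 nM-46 µM (11 pts), NPC 0.59 nM-46 µM; confirmation 11 pts. 48 h, CTG luminescence.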
A short description of assay [11]: qHTS of pediatric cancer cell lines to identify multiple opportunities for drug repurposing: Confirmatory screen for SK-N-MC cells (AID 1347111).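 Also: potency is read from the fitted curve at half-maximal effect; cells exposed to compound for 48 h before the readout; nearly all actives have a fitted effect of over 70% in size.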 In short, it runs like this: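 Seed 500-1,000 cells/well; rest 5 h at 37 degrees C. Pin-transfer compounds, 11-point titration. Incubate 48 h. Add CellTiter-Glo, 15 min RT, read luminescence.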
Assay [12] is described as follows: qHTS of pediatric cancer cell lines to identify multiple opportunities for drug repurposing: Confirmatory screen for BT-12 cells (AID 1347112). Also: nearly all actives have a fitted effect of over 55% in size. Also: potency is read from the fitted curve at half-maximal effect. In short, it runs like this:
as §1

Assay [13] can be described thus: qHTS of pediatric cancer cell lines to identify multiple opportunities for drug repurposing: Confirmatory screen for LAN-5 cells (AID 1347113). Also: potency is read from the fitted curve at half-maximal effect; nearly all actives have a fitted effect of over 65% in size. In short, it runs like this:
as §1

Assay [14] in a line: qHTS of pediatric cancer cell lines to identify multiple opportunities for drug repurposing: Confirmatory screen for DAOY cells (AID 1347114). Also: potency is read from the fitted curve at half-maximal effect; nearly all actives have a fitted effect of over 65% in size. In short, it runs like this:
(§3)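 Viability measured as metabolically active cells via CellTiter-Glo luminescence following 48 hours of compound exposure, 11-point dilutions in confirmatory testing. 500-1,000 cells/well plated 5 hours before dosing; controls were DMSO and 2.3 µM bortezomib.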

Assay [15] in a line: qHTS of pediatric cancer cell lines to identify multiple opportunities for drug repurposing: Confirmatory screen for NB-EBc1 cells (AID 1347115).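 Also: cells exposed to compound for 48 h before the viability read; nearly all actives have a fitted effect of over 45% in size.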 A digest of the protocol: as §1
Assay [16] can be described thus: qHTS of pediatric cancer cell lines to identify multiple opportunities for drug repurposing: Confirmatory screen for BT-37 cells (AID 1347117). Also: potency is read from the fitted curve at half-maximal effect; nearly all actives have a fitted effect of over 55% in size. A digest of the protocol: as §1
Assay [17] in a line: qHTS of pediatric cancer cell lines to identify multiple opportunities for drug repurposing: Confirmatory screen for SJ-GBM2 cells (AID 1347116). Also: nearly all actives have a fitted effect of over 60% in size. In short, it runs like this: as §3
Assay [18] in a line: qHTS of pediatric cancer cell lines to identify multiple opportunities for drug repurposing: Confirmatory screen for TC32 cells (AID 1347118). A digest of the protocol:
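Luminescent CellTiter-Glo read-out of metabolically active TC32 cells after 48 h compound exposure. Primary: MIPE 11-point, 0.78 nM–46 µM; NPC 8-point, 0.59 nM–46 µM. Confirmatory: 11-point dilutions.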

Assay [19] can be described thus: qHTS of pediatric cancer cell lines to identify multiple opportunities for drug repurposing: Confirmatory screen for MG 63 (6-TG R) cells (AID 1347119). Also: nearly all actives have a fitted effect of over 55% in size. In short, it runs like this: as §1

Turning to `CC1COc2c(N3CCN(C)CC3)c(F)cc3c(=O)c(C(=O)O)cn1c23` (stereo unspecified), the Potency result in assay [1], in assay [2], in assay [3], in assay [4], in assay [5] and in [6] was “inactive” in each case. In addition, the Potency entry in assay [8] was “inactive”. The outcome in assay [7] was inactive.

Consider `Clc1ccc2c(c1)C(N1CCNCC1)=Nc1ccccc1O2`, for which the Potency result in [1], in assay [2], in [3], in assay [4], in assay [5] and in assay [6] was “inactive” each time. In assay [8], the Potency entry was “inactive”. In addition, the result in [7] was inactive.

For the compound `COc1ccccc1OCCNCC(O)COc1cccc2[nH]c3ccccc3c12` (stereo unspecified), the Potency result in assay [9], in [2], in assay [4], in assay [5] and in [6] was “inactive” in each case. In addition, the compound was classed as inactive in assay [7].

`CCOC(=O)c1ncn2c1CN(C)C(=O)c1cc(F)ccc1-2`: the Potency entry in [1], in [2], in [3], in [4], in assay [5] and in [6] was “inactive” each time. The Potency result in assay [8] is “inactive”. Besides, in assay [7], the compound was classed as inactive.

Consider `OCCN(CCO)c1nc(N2CCCCC2)c2nc(N(CCO)CCO)nc(N3CCCCC3)c2n1`, for which the Potency result in [9], in [2], in assay [6] and in [8] was “inactive” in each case. The Potency in assay [3] is 21.7 µM (active). The compound was classed as inactive in assay [7].

For `Cc1ccccc1N1C(=O)c2cc(S(N)(=O)=O)c(Cl)cc2NC1C` (stereo unspecified), the Potency result in assay [1], in [2], in [3], in [4], in assay [5] and in [6] was “inactive” in each case. Moreover, the Potency result in [8] was “inactive”. In addition, the result in assay [7] was inactive.

Regarding `CN(CCOc1ccc(NS(C)(=O)=O)cc1)CCc1ccc(NS(C)(=O)=O)cc1`, the Potency entry in [1], in assay [2], in assay [3], in assay [4], in assay [5] and in assay [6] was “inactive” in each case. Also, the Potency result in [8] is “inactive”. Further, in assay [7], the outcome was inactive.

Take `CN(C)C(=N)N=C(N)N`: the Potency result in assay [1], in assay [2], in assay [3], in assay [4], in assay [5] and in [6] was “inactive” in each case. Moreover, the Potency result in assay [8] is “inactive”. Further, the call in [7] was inactive.

In the case of `Nc1nnc(-c2cccc(Cl)c2Cl)c(N)n1`, the Potency result in [1], in [2], in assay [3], in assay [4], in assay [5] and in assay [6] was “inactive” in each case. Besides, in assay [8], the Potency entry is “inactive”. Besides, the outcome in assay [7] was inactive.

`CC12CC3CC(C)(C1)CC(N)(C3)C2`: the Potency entry in assay [9], in assay [1], in assay [2], in assay [5] and in assay [6] was “inactive” in each case. Besides, the compound was classed as inactive in assay [7].

Regarding `CN1CCN(CCCN2c3ccccc3Sc3ccc(Cl)cc32)CC1`, the Potency was 9.35 µM (active) in [9]; 6.11 µM (active) in assay [1]; 9.68 µM (active) in assay [3]; 9.35 µM (active) and 26.6 µM (active) in assay [4]; 7.37 µM (active) in assay [10]; 3.69 µM (active) in assay [11]. Besides, the Potency in assay [12] is 16.5 µM (active); in assay [13], 16.5 µM (active); in [14], 20.8 µM (active); in [16] it was 16.5 µM (active). Further, the Potency result in assay [6], in assay [8] and in assay [15] was “inactive” in each case. Also, in [7], the compound was called inactive.

On to `Cn1c(=O)c2c(ncn2C)n(C)c1=O`, for which the Potency entry in assay [1], in [2], in assay [3], in assay [4], in assay [5] and in assay [6] was “inactive” in each case. Also, the Potency entry in assay [8] is “inactive”. The outcome in [7] was inactive.

On to `Cc1cnc(C(=O)NCCc2ccc(S(=O)(=O)NC(=O)NC3CCCCC3)cc2)cn1`, for which the Potency result in [1], in [2], in assay [3], in assay [4], in [5] and in assay [6] was “inactive” each time. The Potency entry in assay [8] was “inactive”. The result in assay [7] was inactive.

For the compound `CS(=O)(=O)CCNCc1ccc(-c2ccc3ncnc(Nc4ccc(OCc5cccc(F)c5)c(Cl)c4)c3c2)o1`, the Potency in assay [9] is 16.6 µM (active); in [2] it was 20.9 µM (active); in assay [4], 1.32 µM (active) and 26.6 µM (active); in [5], 5.9 µM (active); in assay [10], 20.8 µM (active); in assay [12] it was 13.1 µM (active). In addition, the Potency result in assay [6] and in assay [15] was “inactive” in each case.

Turning to `COc1cc2nc(N3CCN(C(=O)C4COc5ccccc5O4)CC3)nc(N)c2cc1OC` (stereo unspecified), the Potency result in [9], in assay [5], in assay [6] and in assay [8] was “inactive” throughout. The Potency is 26.4 µM (active) in [2] and 24.6 µM (active) in assay [3]. Besides, the outcome in assay [7] was inactive.

For `COc1ccc(C2CNC(=O)C2)cc1OC1CCCC1` (stereo unspecified), the Potency result in assay [1], in assay [2], in [3], in assay [4], in [5] and in assay [6] was “inactive” each time. For the same compound, the Potency entry in [8] was “inactive”. Also, in [7], the call was inactive.

With `CC(C)NCC(O)COc1ccc(CCOCC2CC2)cc1` (stereo unspecified), the Potency result in assay [1], in [2], in assay [3], in [4], in assay [5] and in [6] was “inactive” each time. Also, the Potency entry in assay [8] was “inactive”. Further, the compound was classed as inactive in assay [7].

In the case of `CCOC(=O)C(C)(C)Oc1ccc(Cl)cc1`, the Potency entry in assay [1], in assay [2], in assay [3], in assay [4], in assay [5] and in [6] was “inactive” in each case. Moreover, the Potency result in assay [8] is “inactive”. The outcome in assay [7] was inactive.

On to `NS(=O)(=O)c1cc2c(cc1Cl)NCNS2(=O)=O`, for which the Potency entry in assay [1], in assay [2], in [3], in assay [4], in [5] and in [6] was “inactive” throughout. Further, the Potency result in assay [8] was “inactive”. Also, the call in [7] was inactive.

On to `CC#C[C@]1(O)CC[C@H]2[C@@H]3CCC4=CC(=O)CCC4=C3[C@@H](c3ccc(N(C)C)cc3)C[C@@]21C`, for which the Potency in assay [9] is 16.8 µM (active) and 209 nM (active); in assay [1], 0.685 µM (active); in [3], 7.69 µM (active); in assay [4], 26.6 µM (active) and 662 nM (active); in assay [8], 743 nM (active); in assay [18], 18.5 µM (active). The Potency entry in [6], in [12], in [15], in assay [17] and in [19] was “inactive” in each case. For the same compound, the compound was called inactive in assay [7].

Take `CN1C(C(=O)Nc2ccccn2)=C(O)c2ccccc2S1(=O)=O`: the Potency entry in assay [1], in assay [2], in [3], in assay [4], in assay [5] and in [6] was “inactive” each time. For the same compound, in [8], the Potency result was “inactive”. Also, the call in assay [7] was inactive.

As for `C[C@@H]1CC(=O)NN=C1c1ccc(NN=C(C#N)C#N)cc1`, the Potency in assay [1] is 21.9 µM (active) and 27.6 µM (active) and 24.3 µM (active); in [3], 21.7 µM (active); in assay [4], 29.6 µM (active); in [5], 10.6 µM (active). Further, the Potency result in [2] and in assay [6] was “inactive” throughout. Also, the compound was called inactive in assay [7].

On to `COc1ccccc1OCC(O)CN1CCN(CC(=O)Nc2c(C)cccc2C)CC1` (stereo unspecified), for which the Potency entry in [1], in assay [2], in [3], in assay [4], in assay [5] and in assay [6] was “inactive” each time. The Potency result in [8] is “inactive”. In addition, the call in [7] was inactive.
